This passage reports outcome and AC50 results from PubChem BioAssay (EPA / NIEHS).

The target of test [1] is human Retinoic Acid Receptor beta (RARb), RARB (gene 5915) (UniProt P10826). Description: ATG_RARb_TRANS: Attagene TRANS-FACTORIAL HepG2 Assay for human Retinoic Acid Receptor beta (AID 2283004). The gist of the method:
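Transient transfection of HepG2 with multiple reporter units → chemical dosing, 24 h → total RNA isolation → RT with oligo(dT) → reporter-specific PCR, 6-FAM primer extension, HpaI digest → capillary electrophoresis. Positive direction vs DMSO control.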

For test [2], the target named is Retinoic acid receptor alpha (Homo sapiens) (UniProt P10276). Kind of test: ATG_RARa_TRANS: Attagene TRANS-FACTORIAL HepG2 Assay for human Retinoic Acid Receptor alpha (RARa) (AID 2283005).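 As to AC50: potency for increased reporter signal meaning RARa activation over DMSO.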 The gist of the method:
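Reporter transcripts, measured by RT-PCR with fluorescent labeling and capillary electrophoresis after 24 h dosing, reflect activity of an exogenous human RARa–GAL4 fusion in transiently transfected HepG2. Fitted for increase relative to DMSO.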

Test [3] addresses Peroxisome proliferator-activated receptor gamma (Homo sapiens) (UniProt P37231). Kind of test: ATG_PPARg_TRANS: Attagene TRANS-FACTORIAL HepG2 Assay for human Peroxisome Proliferator-activated Receptor-gamma (PPARg) (AID 2283007). The gist of the method: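 HepG2 cells transiently transfected with multiplexed GAL4-UAS reporter units and exogenous chimeric NR-Gal4 proteins; reporter mRNA quantified after 24 h compound exposure by RT-PCR, fluorescent labelling, HpaI digestion and capillary electrophoresis; gain-of-signal fitted versus DMSO baseline.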

Test [4] addresses Nuclear receptor subfamily 1 group I member 2 (Homo sapiens) (UniProt O75469). Description: ATG_PXR_TRANS: Attagene TRANS-FACTORIAL HepG2 Assay for human Pregnane X Receptor (PXR) (AID 2283008). The gist of the method:
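Read-out is fluorescence of labelled reporter cDNA fragments separated by capillary electrophoresis after RT-PCR and HpaI digestion. Source: HepG2 cells carrying PXR-GAL4/UAS reporter constructs, treated 24 h; activity fitted upward relative to DMSO.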

The target in test [5] is human Retinoic Acid Receptor gamma (RARg), RARG (gene 5916) (UniProt P13631). Kind of test: ATG_RARg_TRANS: Attagene TRANS-FACTORIAL HepG2 Assay for human Retinoic Acid Receptor gamma (RARg) (AID 2283009).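 As to AC50: AC50 is for reporter induction above DMSO meaning RARg activation.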 The essentials: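 HepG2, RARg-GAL4 TRANS system, 24 h exposure; reporter mRNA by RT-PCR + CE fluorescence; increase over DMSO.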
human Retinoic Acid Receptor gamma (RARg), RARG (gene 5916), sequence (P13631 whole entry, looked up, the tested form may be a part): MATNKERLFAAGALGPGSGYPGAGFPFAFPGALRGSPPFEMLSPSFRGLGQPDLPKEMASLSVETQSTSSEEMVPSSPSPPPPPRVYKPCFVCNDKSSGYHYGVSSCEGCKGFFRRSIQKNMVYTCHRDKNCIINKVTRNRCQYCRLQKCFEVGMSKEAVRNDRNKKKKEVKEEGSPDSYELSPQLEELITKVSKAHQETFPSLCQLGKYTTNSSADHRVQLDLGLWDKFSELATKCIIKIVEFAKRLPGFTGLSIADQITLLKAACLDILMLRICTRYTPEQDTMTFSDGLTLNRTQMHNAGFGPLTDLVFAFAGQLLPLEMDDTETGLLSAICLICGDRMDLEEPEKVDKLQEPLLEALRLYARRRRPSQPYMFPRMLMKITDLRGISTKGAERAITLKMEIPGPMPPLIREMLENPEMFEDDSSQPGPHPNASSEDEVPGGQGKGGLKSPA
Test [6] concerns the target human RAR-related Orphan Receptor beta (RORb), RORB (gene 6096) (UniProt Q92753). Kind of test: ATG_RORb_TRANS: Attagene TRANS-FACTORIAL HepG2 Assay for human RAR-related Orphan Receptor beta (RORb) (AID 2283010).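 As to AC50: potency for increased reporter mRNA meaning activation of RORb-Gal4 chimera.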 The gist of the method: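 In this TRANS-format test, human HepG2 cells express chimeric NR-Gal4 fusion proteins driving GAL4-UAS reporters. After 24 h dosing, reporter transcripts are measured by fluorescent RT-PCR/capillary electrophoresis, with DMSO as negative control.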

The target of test [7] is human RAR-related Orphan Receptor gamma (RORg), RORC (gene 6097) (UniProt P51449). Kind of test: ATG_RORg_TRANS: Attagene TRANS-FACTORIAL HepG2 Assay for human RAR-related Orphan Receptor gamma (RORg) (AID 2283011). The essentials: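 First, HepG2 liver cells were transfected with GAL4-UAS-driven reporter constructs and the RORg-Gal4 fusion. Next, they were treated with chemical for 24 h. Finally, reporter mRNA was quantified by RT-PCR and capillary electrophoresis, with upward activity fitted against DMSO.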
human RAR-related Orphan Receptor gamma (RORg), RORC (gene 6097), sequence (P51449 whole entry, looked up, the tested form may be a part): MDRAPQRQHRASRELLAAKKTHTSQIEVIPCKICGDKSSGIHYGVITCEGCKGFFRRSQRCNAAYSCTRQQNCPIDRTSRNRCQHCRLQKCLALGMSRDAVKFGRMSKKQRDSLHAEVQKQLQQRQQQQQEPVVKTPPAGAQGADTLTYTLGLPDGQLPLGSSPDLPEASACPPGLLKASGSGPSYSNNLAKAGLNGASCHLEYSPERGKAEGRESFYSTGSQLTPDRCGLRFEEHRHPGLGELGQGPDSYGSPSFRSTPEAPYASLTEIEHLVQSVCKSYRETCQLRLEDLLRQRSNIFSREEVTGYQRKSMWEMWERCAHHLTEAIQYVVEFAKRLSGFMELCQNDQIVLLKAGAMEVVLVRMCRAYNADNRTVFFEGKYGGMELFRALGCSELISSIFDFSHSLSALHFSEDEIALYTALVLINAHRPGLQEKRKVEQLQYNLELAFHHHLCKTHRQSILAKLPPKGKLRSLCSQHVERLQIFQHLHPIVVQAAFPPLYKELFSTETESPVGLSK

The target in test [8] is human Retinoid X Receptor beta (RXRb), RXRB (gene 6257) (UniProt P28702). Description: ATG_RXRb_TRANS: Attagene TRANS-FACTORIAL HepG2 Assay for human Retinoid X Receptor beta (RXRb) (AID 2283013). The gist of the method:
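Multiplexed TRANS reporter assay in HepG2; 24 h dosing; reporter mRNA by RT-PCR/CE fluorescence; gain-of-signal relative to DMSO.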

The target of test [9] is human Vitamin D Receptor (VDR), VDR (gene 7421) (UniProt P11473). Description: ATG_VDR_TRANS: Attagene TRANS-FACTORIAL HepG2 Assay for human Vitamin D Receptor (VDR) (AID 2283022). The gist of the method: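 Steps: transfect HepG2 with GAL4-UAS-driven reporter constructs; dose compounds 24 h; isolate RNA, reverse-transcribe, PCR-amplify with 6-FAM-labelled primer extension and HpaI digestion; quantify fragments by capillary electrophoresis relative to DMSO.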
human Vitamin D Receptor (VDR), VDR (gene 7421), sequence (P11473 whole entry, looked up, the tested form may be a part): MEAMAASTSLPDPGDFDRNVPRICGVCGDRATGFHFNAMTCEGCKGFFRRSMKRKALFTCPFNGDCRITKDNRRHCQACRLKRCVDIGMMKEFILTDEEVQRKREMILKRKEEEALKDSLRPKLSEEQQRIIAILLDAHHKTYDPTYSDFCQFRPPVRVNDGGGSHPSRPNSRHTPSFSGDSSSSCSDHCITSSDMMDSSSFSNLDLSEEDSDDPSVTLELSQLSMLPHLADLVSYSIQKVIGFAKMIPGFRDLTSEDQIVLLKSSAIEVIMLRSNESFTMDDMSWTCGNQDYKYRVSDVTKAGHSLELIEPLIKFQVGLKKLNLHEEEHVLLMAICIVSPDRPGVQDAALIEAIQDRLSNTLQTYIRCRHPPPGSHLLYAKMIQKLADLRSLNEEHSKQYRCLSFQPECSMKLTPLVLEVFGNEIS

Test [10] has as its target Retinoic acid receptor RXR-alpha (Homo sapiens) (UniProt P19793). Description: ATG_RXRa_TRANS: Attagene TRANS-FACTORIAL HepG2 Assay for human Retinoid X Receptor alpha (RXRa) (AID 2283012). The gist of the method: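 Cells (HepG2) carried transiently transfected GAL4-responsive reporter units. Following a 24 h chemical incubation, reporter mRNA induction was read via RT-PCR fragment analysis; DMSO served as negative control and baseline.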

The target in test [11] is human Thyroid Receptor alpha (THRa1), THRA (gene 7067) (UniProt P10827). Description: ATG_THRa1_TRANS: Attagene TRANS-FACTORIAL HepG2 Assay for human Thyroid Receptor alpha (THRa1) (AID 2283014). The essentials:
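Reporter transcript induction, read by capillary electrophoresis of 6-FAM-labelled RT-PCR products, reflects activity of a transfected THRa1-Gal4 fusion in HepG2 liver cells. Cells were dosed for 24 h; activity was fitted in the positive direction against DMSO.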

A short description of test [12]: BSK_3C_Proliferation: Cell Proliferation Assessment in the BioMAP Diversity Plus: 3C Assay (AID 2283006; active = hit-call score of the fitted dose curve at least 0.9, where 1 is the maximum; inactive = score below 0.9;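 as to AC50: potency may reflect either rise or fall in cell number versus DMSO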). The settings on record: primary human endothelial cells (HUVEC). The gist of the method:
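Proliferation of human vascular endothelial primary cells after 48 h dosing, quantified as SRB-stained protein at 560 nm relative to DMSO.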

Read-out in test [13]: E-selectin (Homo sapiens) (UniProt P16581)
Description: BSK_3C_Eselectin: BioMAP Diversity Plus: 3C Assay for Eselectin Biomarker Activity (AID 2283015; active = hit-call score of the fitted dose curve at least 0.9, where 1 is the maximum; inactive = score below 0.9;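 as to outcome: cell surface E-selectin protein quantified by ELISA 24 h after dosing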). The settings on record: primary human endothelial cells (HUVEC); actives raise or lower the signal. The essentials: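 ELISA read-out of E-selectin on endothelial monolayers after 24 h chemical treatment. Human umbilical vein primary cells served as the system, with DMSO defining baseline activity for bidirectional fitting.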

Read-out in test [14]: Interleukin-1 alpha (IL1a), IL1A (gene 3552)
Description: BSK_BE3C_IL1a: BioMAP Diversity Plus: BE3C Assay for Interleukin-1 alpha (IL1a) Biomarker Activity (AID 2283016; active = hit-call score of the fitted dose curve at least 0.9, where 1 is the maximum; inactive = score below 0.9). As to conditions: primary human bronchial epithelial cells; actives raise or lower the signal. The gist of the method:
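Cultures of primary human bronchial epithelial cells receive test chemical. After 24 h, IL-1a is quantified by ELISA, while parallel wells are fixed in TCA and SRB-stained for total protein. Changes in either direction are fitted relative to DMSO.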

Read-out in test [15]: Monocyte Chemoattractant Protein-1 (MCP1), CCL2 (gene 6347)
Description: BSK_3C_MCP1: BioMAP Diversity Plus: 3C Assay for Monocyte Chemoattractant Protein-1 (MCP1) Biomarker Activity (AID 2283017; active = hit-call score of the fitted dose curve at least 0.9, where 1 is the maximum; inactive = score below 0.9). The settings on record: primary human endothelial cells (HUVEC); actives raise or lower the signal. The essentials: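 ELISA read-out of MCP-1 from human umbilical vein endothelial cell cultures harvested 24 h post-dosing. Gain or loss of signal was fitted relative to DMSO.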

Read-out in test [16]: Monocyte Chemoattractant Protein-1 (MCP1), CCL2 (gene 6347)
Kind of test: BSK_4H_MCP1: BioMAP Diversity Plus: 4H Assay for Monocyte Chemoattractant Protein-1 (MCP1) Biomarker Activity (AID 2283018; active = hit-call score of the fitted dose curve at least 0.9, where 1 is the maximum; inactive = score below 0.9). As to conditions: primary human endothelial cells (HUVEC); actives raise or lower the signal. The gist of the method:
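Readout: MCP-1 ELISA on compound-treated HUVEC, sampled 24 h post-dosing. Baseline and negative control DMSO; bidirectional fit. Overt toxicity checked alongside by sulforhodamine B protein staining at time of biomarker measurement.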

Read-out in test [17]: Human Leukocyte Antigen - DR isotype (HLADR), HLA-DRA (gene 3122)
Description: BSK_3C_HLADR: BioMAP Diversity Plus: 3C Assay for Human Leukocyte Antigen - DR isotype (HLADR) Biomarker Activity (AID 2283019; active = hit-call score of the fitted dose curve at least 0.9, where 1 is the maximum; inactive = score below 0.9). As to conditions: primary human endothelial cells (HUVEC); actives raise or lower the signal. The essentials: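 ELISA readout of surface HLA-DR on human umbilical vein endothelium, taken 24 h after chemical treatment. Gain- and loss-of-signal were both fitted relative to DMSO.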

Read-out in test [18]: Interleukin-8 (IL8), CXCL8 (gene 3576)
Kind of test: BSK_3C_IL8: BioMAP Diversity Plus: 3C Assay for Interleukin-8 (IL8) Biomarker Activity (AID 2283020; active = hit-call score of the fitted dose curve at least 0.9, where 1 is the maximum; inactive = score below 0.9). As to conditions: primary human endothelial cells (HUVEC); actives raise or lower the signal. The gist of the method: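 Human vascular endothelial cells (umbilical vein) in the 3C system; IL-8 level detected by ELISA at 24 h post-dose, with DMSO as baseline.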

Read-out in test [19]: Monokine induced gamma interferon (MIG), CXCL9 (gene 4283)
Description: BSK_3C_MIG: BioMAP Diversity Plus: 3C Assay for Monokine induced gamma interferon (MIG) Biomarker Activity (AID 2283021; active = hit-call score of the fitted dose curve at least 0.9, where 1 is the maximum; inactive = score below 0.9). As to conditions: primary human endothelial cells (HUVEC); actives raise or lower the signal. The gist of the method: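 After 24 h of treatment, human umbilical vein endothelial cultures (3C system) had their MIG biomarker level determined by ELISA, with DMSO serving as negative control.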

A short description of test [20]: BSK_3C_SRB: Viability Assessment in the BioMAP Diversity Plus: 3C Assay (AID 2283023; active = hit-call score of the fitted dose curve at least 0.9, where 1 is the maximum; inactive = score below 0.9;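 also: fitted both ways against DMSO so a hit may be signal rise or drop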). As to conditions: primary human endothelial cells (HUVEC). The essentials:
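Absorbance at 560 nm of sulforhodamine B-stained (0.1%) total protein served as a cytotoxicity readout in human umbilical vein endothelial cells, 24 h after chemical treatment. Signal was fitted bidirectionally relative to DMSO.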

The structures appear in SMILES notation. Results filed as inconclusive are left out. A structure can be active in one record and inactive in another. Activity calls are given as the source filed them. The calls were made as follows, unless noted: active = hit-call score of the fitted dose curve at least 0.9, where 1 is the maximum; inconclusive = response in the unintended direction; inactive = score below 0.9.

human RAR-related Orphan Receptor beta (RORb), RORB (gene 6096), sequence (Q92753 whole entry, looked up, the tested form may be a part): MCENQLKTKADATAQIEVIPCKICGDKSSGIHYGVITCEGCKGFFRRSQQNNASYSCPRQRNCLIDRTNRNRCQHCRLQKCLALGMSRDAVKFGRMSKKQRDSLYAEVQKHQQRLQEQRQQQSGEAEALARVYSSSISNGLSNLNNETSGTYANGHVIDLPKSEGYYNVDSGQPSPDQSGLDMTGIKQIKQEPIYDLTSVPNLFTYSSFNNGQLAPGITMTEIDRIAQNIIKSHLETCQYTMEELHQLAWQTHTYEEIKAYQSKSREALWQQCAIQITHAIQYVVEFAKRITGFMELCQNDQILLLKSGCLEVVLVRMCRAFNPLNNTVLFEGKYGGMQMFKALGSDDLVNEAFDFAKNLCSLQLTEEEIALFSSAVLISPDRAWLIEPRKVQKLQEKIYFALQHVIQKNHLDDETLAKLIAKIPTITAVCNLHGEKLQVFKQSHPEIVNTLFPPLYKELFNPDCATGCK
Retinoic acid receptor alpha (Homo sapiens), sequence (P10276 whole entry, looked up, the tested form may be a part): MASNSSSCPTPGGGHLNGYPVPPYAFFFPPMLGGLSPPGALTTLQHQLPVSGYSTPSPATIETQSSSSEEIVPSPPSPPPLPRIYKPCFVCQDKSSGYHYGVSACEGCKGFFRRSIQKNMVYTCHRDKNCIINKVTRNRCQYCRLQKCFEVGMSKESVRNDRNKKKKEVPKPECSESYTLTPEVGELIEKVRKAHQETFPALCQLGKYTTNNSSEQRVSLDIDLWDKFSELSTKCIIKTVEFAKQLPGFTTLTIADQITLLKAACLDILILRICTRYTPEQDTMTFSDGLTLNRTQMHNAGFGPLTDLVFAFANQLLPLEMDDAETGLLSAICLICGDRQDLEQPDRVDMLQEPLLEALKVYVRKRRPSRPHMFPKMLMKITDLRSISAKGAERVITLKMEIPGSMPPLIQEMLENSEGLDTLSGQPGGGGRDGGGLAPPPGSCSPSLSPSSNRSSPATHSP
human Retinoid X Receptor beta (RXRb), RXRB (gene 6257), sequence (P28702 whole entry, looked up): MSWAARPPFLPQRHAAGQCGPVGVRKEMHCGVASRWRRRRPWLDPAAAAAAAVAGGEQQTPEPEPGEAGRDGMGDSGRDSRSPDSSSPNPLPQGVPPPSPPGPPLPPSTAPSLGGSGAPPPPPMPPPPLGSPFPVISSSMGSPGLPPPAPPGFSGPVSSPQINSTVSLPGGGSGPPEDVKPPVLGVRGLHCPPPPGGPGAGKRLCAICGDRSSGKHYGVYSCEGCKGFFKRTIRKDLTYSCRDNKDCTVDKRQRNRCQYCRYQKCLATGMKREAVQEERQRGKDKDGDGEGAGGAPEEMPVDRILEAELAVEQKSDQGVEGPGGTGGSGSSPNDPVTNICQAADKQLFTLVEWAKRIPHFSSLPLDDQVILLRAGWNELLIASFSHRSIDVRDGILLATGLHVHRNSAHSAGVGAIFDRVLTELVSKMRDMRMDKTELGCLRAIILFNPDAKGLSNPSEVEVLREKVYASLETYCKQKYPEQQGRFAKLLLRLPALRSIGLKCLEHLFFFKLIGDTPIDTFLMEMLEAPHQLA
human Retinoic Acid Receptor beta (RARb), RARB (gene 5915), sequence (P10826 whole entry, looked up): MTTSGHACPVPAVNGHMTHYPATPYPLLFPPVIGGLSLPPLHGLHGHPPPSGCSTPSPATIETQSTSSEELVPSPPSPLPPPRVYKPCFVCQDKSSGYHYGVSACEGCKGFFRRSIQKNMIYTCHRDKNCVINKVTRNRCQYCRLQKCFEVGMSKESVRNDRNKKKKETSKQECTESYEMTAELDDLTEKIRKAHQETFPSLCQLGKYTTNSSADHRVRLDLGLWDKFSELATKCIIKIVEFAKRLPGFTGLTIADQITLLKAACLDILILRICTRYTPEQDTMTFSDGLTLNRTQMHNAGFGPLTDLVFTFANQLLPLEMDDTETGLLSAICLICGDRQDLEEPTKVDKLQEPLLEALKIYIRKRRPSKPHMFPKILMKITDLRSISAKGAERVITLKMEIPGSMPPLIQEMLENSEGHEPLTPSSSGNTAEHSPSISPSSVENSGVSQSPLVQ
Peroxisome proliferator-activated receptor gamma (Homo sapiens), sequence (P37231 whole entry, looked up, the tested form may be a part): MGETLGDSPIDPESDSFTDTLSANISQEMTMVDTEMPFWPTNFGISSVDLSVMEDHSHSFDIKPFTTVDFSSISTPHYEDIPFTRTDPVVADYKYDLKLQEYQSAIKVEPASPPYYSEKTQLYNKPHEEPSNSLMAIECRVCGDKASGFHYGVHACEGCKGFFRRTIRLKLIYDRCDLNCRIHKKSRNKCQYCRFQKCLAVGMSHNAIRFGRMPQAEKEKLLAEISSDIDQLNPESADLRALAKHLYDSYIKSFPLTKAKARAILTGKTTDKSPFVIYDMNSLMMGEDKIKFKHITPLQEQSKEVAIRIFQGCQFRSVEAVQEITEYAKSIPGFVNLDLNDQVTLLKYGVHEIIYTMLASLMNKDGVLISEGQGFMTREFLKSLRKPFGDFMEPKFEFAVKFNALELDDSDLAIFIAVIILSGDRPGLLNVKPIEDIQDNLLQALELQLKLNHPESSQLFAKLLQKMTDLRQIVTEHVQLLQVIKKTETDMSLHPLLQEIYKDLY
Nuclear receptor subfamily 1 group I member 2 (Homo sapiens), sequence (O75469 whole entry, looked up, the tested form may be a part): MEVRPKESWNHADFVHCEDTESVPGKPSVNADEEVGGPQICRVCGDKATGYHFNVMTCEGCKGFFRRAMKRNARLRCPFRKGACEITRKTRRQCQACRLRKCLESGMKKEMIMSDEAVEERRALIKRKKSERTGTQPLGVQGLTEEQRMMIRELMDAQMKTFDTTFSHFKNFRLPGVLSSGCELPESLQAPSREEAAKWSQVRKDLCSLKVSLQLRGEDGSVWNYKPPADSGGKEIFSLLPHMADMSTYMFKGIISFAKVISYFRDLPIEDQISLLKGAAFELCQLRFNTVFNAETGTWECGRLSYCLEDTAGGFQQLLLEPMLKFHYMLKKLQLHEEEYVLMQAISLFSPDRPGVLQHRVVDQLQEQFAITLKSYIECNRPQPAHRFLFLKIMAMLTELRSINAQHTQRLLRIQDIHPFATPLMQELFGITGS
human Thyroid Receptor alpha (THRa1), THRA (gene 7067), sequence (P10827 whole entry, looked up, the tested form may be a part): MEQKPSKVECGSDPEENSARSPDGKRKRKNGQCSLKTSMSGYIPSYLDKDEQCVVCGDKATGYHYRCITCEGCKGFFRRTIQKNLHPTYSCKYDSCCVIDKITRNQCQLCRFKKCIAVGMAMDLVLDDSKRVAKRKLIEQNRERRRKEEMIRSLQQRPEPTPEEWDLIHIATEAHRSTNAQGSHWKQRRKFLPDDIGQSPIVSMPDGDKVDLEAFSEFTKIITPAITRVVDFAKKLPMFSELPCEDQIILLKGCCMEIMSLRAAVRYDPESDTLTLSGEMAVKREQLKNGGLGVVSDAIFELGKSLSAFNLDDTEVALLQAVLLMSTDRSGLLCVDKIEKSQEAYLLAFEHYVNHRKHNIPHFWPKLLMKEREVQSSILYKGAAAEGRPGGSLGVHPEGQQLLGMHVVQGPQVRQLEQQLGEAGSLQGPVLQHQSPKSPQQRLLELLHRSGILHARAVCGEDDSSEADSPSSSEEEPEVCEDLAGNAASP

Take `O=C1C(Cl)=C(Cl)C(=O)c2ccccc21`: the molecule was called inactive in [1], in [2], in test [3], in test [4], in [5] and in test [6]. Also, the call in test [7], in test [8] and in test [9] was inactive.
For the molecule `Cc1ccc2ccccc2c1C`, the call in test [1], in [3], in test [4], in [5], in test [6] and in [10] was inactive. In addition, the result in test [11] was inactive. In addition, the AC50 in test [8] is 100 µM (active).
For `COc1cc(-c2ccc(N)c(OC)c2)ccc1N`, the outcome in test [1], in [2], in test [12], in [3], in test [4] and in test [5] was inactive. Further, the call in [6], in test [11], in test [13], in [14], in [15] and in test [16] was inactive. The outcome in test [17], in [18], in test [19], in test [9] and in test [20] was inactive. Also, the AC50 in test [2] was 27.4 µM (active); in test [12], 28.8 µM (active); in [5], 27.2 µM (active); in test [8], 27.6 µM (active); in [14], 5.28 µM (active); in test [15], 30 µM (active). For the same molecule, the values for the AC50 in [17] and in test [18] were 25.5 µM (active) and 14.4 µM (active), respectively.
For the molecule `O=c1[nH]c(=O)[nH]c(=O)[nH]1`, the call in [1], in test [2], in [12], in test [4], in test [6] and in test [7] was inactive. For the same molecule, the molecule was called inactive in [10], in test [8], in test [11], in test [13], in test [14] and in test [15]. Also, the outcome in [16], in test [17], in test [19], in test [9] and in [20] was inactive.
With `O=[N+]([O-])c1ccc(O)c([N+](=O)[O-])c1`, the call in test [1], in test [2], in test [12], in test [11], in test [13] and in test [14] was inactive. For the same molecule, the result in [15], in test [16], in test [18] and in test [20] was inactive. For the same molecule, in test [17], the AC50 is 28 µM (active).
Turning to `CCOP(=S)(OCC)SCSP(=S)(OCC)OCC`, the molecule was classed as inactive in test [1], in [2], in [12], in [3], in test [5] and in test [7]. For the same molecule, the outcome in [13], in [14], in [15], in test [16], in test [17] and in test [18] was inactive. Further, the result in test [19] and in test [20] was inactive. The AC50 was 0.168 µM (active) in test [4] and 12.4 µM (active) in test [8].
As for `CCC(C)(C)c1ccc(O)c(C(C)(C)CC)c1`, the molecule was classed as inactive in test [1] and in [2]. The AC50 in [12] was 8.85 µM (active); in [3], 33.4 µM (active); in [4], 12.6 µM (active); in test [5], 27.4 µM (active); in [6], 27.3 µM (active); in test [10], 33.4 µM (active). Moreover, the AC50 is 9.09 µM (active) in test [8]; 45.8 µM (active) in test [11]; 10.4 µM (active) in test [13]; 32.5 µM (active) in [14]; 9.92 µM (active) in test [15]; 11.1 µM (active) in [16]. The AC50 in test [17] is 7.84 µM (active); in test [9], 55 µM (active); in test [20], 7.65 µM (active).
